Screening data from PubChem BioAssay.
HCV NS3h FP: blocks HCV NS3 helicase binding to DNA. NS3h Cy5-dT15 DNA binding, fluorescence polarization. inhibition, % at 100 µM. 16,000 tested, 1.6% active;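 active = inhibition above the average over every tested compound plus 3 SD, cut at about 40% in these data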
Cy5 interf NS3h: counter-screen for HCV NS3 helicase inhibitors: fluorescence interference; Cy5-dT15 DNA with NS3h; actives lie on both sides; signal over control mean, under 1 quenches; fluorescence interference ratio at 100 µM; 16,000 tested, 6% active; AID 720488;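 active = compound fluorescence over control fluorescence at most 0.8, a quencher, or at least a set upper limit, an enhancer; inactive = ratio between 0.8 and the set upper limit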
Numbers without * were called inactive. Most compounds without a hit are left out; they make up all but 6.9% or so of the library.

SMILES | HCV NS3h FP | Cy5 interf NS3h
C/C(=N/N=C1\NC(=O)C(CC(=O)Nc2ccc(C)c(Cl)c2)S1)C(C)C (stereo not given) | 12.4 | 0.955
COc1cc(C2C3C(=O)N(Cc4ccccc4)C(=O)C3ON2c2ccccc2)ccc1O (stereo not given) | 5.4 | 1.05
O=C(N/N=C\c1ccc2c(c1)OCO2)c1ccc(CO)nc1 | 18.6 | 0.995
COc1ccc(N(CC(=O)NCCSc2nc3ccccc3s2)S(=O)(=O)c2ccccc2)c(OC)c1 | 7.7 | 1.06
O=C(NCc1ccc(Cl)cc1)c1cccc(Br)c1 | 3.3 | 0.919
NC(=O)C1CCN(C(=O)COc2ccccc2)CC1 | 0.7 | 1.08
Cc1ccc(-c2[nH]n3c(=O)c4c(nc3c2C)CCC4)cc1 | 0.7 | 0.979
CCOc1ccc(C(=O)Nc2ccc(-c3cc4ccccc4oc3=O)c(C)c2)cc1Cl | -1.9 | 0.957
CC1CCN(Cc2c(O)ccc3ccccc23)CC1 | 0.4 | 1
Cc1no[n+]([O-])c1COc1ccccc1C=O | 2.2 | 1.09
CN(C)c1ccc(-n2nc3ccc4ccccc4c3n2)cc1 | -7.2 | 0.909
CC(=O)Nc1cc(-c2ccc(Cl)cc2)[nH]n1 | 6.8 | 0.669*
CCc1ccc(OCC(=O)Nc2ccc(-c3nc4ccccc4s3)c(O)c2)cc1 | 1.3 | 1.06
CCc1ccccc1NC(=O)CN(c1ccc(OC)cc1)S(=O)(=O)c1ccc(C)cc1 | 12.8 | 0.968
COc1ccc(/C(N)=N\OC(=O)c2cccc([N+](=O)[O-])c2C)cc1OC | 3.1 | 1.02
COc1cc(C(=O)Nc2ccc3oc(-c4ccc5ccccc5c4)nc3c2)cc(OC)c1OC | 22.2 | 0.717*
COc1c(Cl)cc(C(=O)Nc2ccc(O)c(-c3nc4cc(C)ccc4o3)c2)cc1Cl | -15.3 | 1.02
CC1CCN(c2c3c(c(C#N)c4nc5ccccc5n24)CCC3)CC1 | -4.9 | 0.974
COc1ccc(CN2CCN(CC3CC4C=CC3C4)CC2)cc1Br (stereo not given) | -9.0 | 0.749*
COc1ccc(OC)c(CN2CCN(Cc3ccc(OC)c(Br)c3)CC2)c1 | -6.9 | 0.935
COc1cc(NC(=O)c2ccc(Cl)cc2)c(Cl)cc1N | 35.2 | 0.822
COC(=O)c1ccccc1NC(=O)COc1ccc(C)c(C)c1 | 5.9 | 0.628*
NC(=O)c1ccc[n+](CC(=O)c2cc3ccccc3oc2=O)c1 | -7.1 | 0.603*
COc1ccc(Br)cc1/C=C1/SC(=S)N(Cc2ccccc2)C1=O | 1.2 | 0.688*
O=C1CSC(c2ccc(Cl)c(Cl)c2)N1CC12CC3CC(CC(C3)C1)C2 (stereo not given) | 6.6 | 0.973
SMILES | HCV NS3h FP | Cy5 interf NS3h
COc1ccccc1-n1cnc2cc(Nc3nnc(C)c4ccccc34)ccc21 | -1.6 | 0.928
Nc1nonc1-n1nnc(CN2CCCCCC2)c1CN1CCCCCC1 | 3.1 | 1.22*
Cc1ccc(-c2nc3cc(NC(=O)C(C)C)ccc3o2)cc1 | 17.3 | 1.03
Cc1c(Cl)cccc1NC(=O)CSCc1cccc(Br)c1 | 6.7 | 0.943
COc1ccc(-c2c(-c3ccc(Cl)cc3)nn(-c3ccccc3)c2N)cc1OC | 19.1 | 0.899
Cc1ccc(/C=C2/C=C(c3ccc(Br)cc3)OC2=O)o1 | 15.2 | 0.677*
COc1ccc(-c2nnc(Nc3ccc4c(c3)nc(C)n4C)c3ccccc23)cc1 | 5.1 | 0.927
Cc1ccc(N2C(=O)CC(Sc3ccc4ccccc4c3)C2=O)cc1 (stereo not given) | 34.6 | 0.979
Cc1ccc(N2C(=O)C(Cl)=C(Nc3ccc(F)cc3)C2=O)c(C)c1 | 7.8 | 1.05
O=C(Nc1cccc(C(F)(F)F)c1)c1cnn2c(C(F)(F)F)cc(-c3cccs3)nc12 | 7.7 | 0.661*
O=C(c1ccccc1)c1ccc(N=Cc2ccc([N+](=O)[O-])s2)cc1 | 0.7 | 1.05
CCOc1cc(/C=C(\C#N)c2nn(-c3ccccc3)c(N)c2C#N)cc(Br)c1OC | -2.8 | 0.997
Cc1ccc(C(=O)Nc2ccc3oc(-c4ccc(F)cc4Cl)nc3c2)cc1[N+](=O)[O-] | 6.2 | 0.741*
Cc1ccc(-c2nc3ccccn3c2NC(=O)c2ccccc2)cc1 | 19.9 | 0.776*
O=c1oc(-c2ccccc2Cl)nc2ccc(-c3ccc4nc(-c5ccccc5Cl)oc(=O)c4c3)cc12 | 1.2 | 0.689*
Cc1ccc(-n2nc3ccc(NC(=O)c4cc(Cl)ccc4I)cc3n2)cc1 | 8.2 | 1.02
Cc1ccc(OCCOCCOc2ccc(/C=c3\sc4nc5ccccc5n4c3=O)cc2)cc1 | 9.1 | 1.25*
COC(=O)C(=Cc1cc(Br)c(OCc2ccc([N+](=O)[O-])cc2)c(OC)c1)C(=O)OC | 5.9 | 0.75*
Cc1ccc(C(=O)COc2cc(OCC(=O)c3ccc(C)cc3)c3c(C)cc(=O)oc3c2)cc1 | 2.2 | 0.659*
CC(C)N(C(=O)c1ccc(C(=O)Nc2ccc(Nc3ccccc3)cc2)cc1)C(C)C | 17.0 | 0.697*
O=C(CN(c1cccc(Cl)c1)S(=O)(=O)c1ccccc1)NCc1ccncc1 | -0.7 | 1.02
COc1ccc(N=C2C(=O)Nc3ccc(C)c(Br)c32)cc1 | 21.3 | 0.659*
CCOc1ccc(S(=O)(=O)N(CC(=O)Nc2cc(C)cc(C)c2)c2ccc(C)cc2)cc1 | 8.6 | 0.933
COc1cccc(C(=O)Nc2ccc3oc(-c4ccc(F)cc4Cl)nc3c2)c1 | -16.2 | 1.07
COC1=C(C(C)(C)C)C(=O)C(=O)C(C(C)(C)C)=C1OC | 5.0 | 0.981
SMILES | HCV NS3h FP | Cy5 interf NS3h
Cc1cccc(N2C(=O)CSC2=O)c1 | 5.0 | 1.03
COc1ccc(-n2cnc3cc(Nc4nnc(C)c5ccccc45)ccc32)cc1 | 5.1 | 0.738*
CN1CCN(C2=C(Cl)C(=O)N(c3ccc(Br)cc3)C2=O)CC1 | -8.1 | 1.07
Cc1ccc2oc(Nc3nc(C)cc(=O)[nH]3)nc2c1 | 7.9 | 1.03
CC1(C)CC(=O)C=C(Nc2ccccc2C#N)C1 | -5.3 | 0.969
Cc1cc(/C=C2/NC(=O)NC2=O)c(C)n1-c1ccc(F)cc1 | 9.0 | 0.957
CC(NC(=O)c1ccc(Br)cc1)c1ccccc1 (stereo not given) | 12.4 | 0.787*
CC(O)c1ccc(NC(=O)c2cnn3c2NC(c2ccc(F)cc2)CC3C(F)(F)F)cc1 (stereo not given) | 23.5 | 0.482*
C=CCN1C(=O)/C(=C\c2cn(Cc3ccccc3F)c3ccccc23)SC1=S | 11.9 | 1.06
O=C(NCC1CCCO1)c1cnn2c1NC(c1ccc(Br)cc1)CC2C(F)(F)F (stereo not given) | 12.9 | 0.916
CCN1C(=O)/C(=C\c2ccc(-c3ccc(C)c(Cl)c3)o2)SC1=S | 11.8 | 1.1
CN(C)CC#CC(O)(c1ccccc1)c1ccccc1 | -19.8 | 1.03
CC(=O)Nc1ccc(N2C(=O)C3C4c5ccccc5C(c5ccccc54)C3C2=O)cc1 (stereo not given) | 14.4 | 0.984
CS(=O)(=O)N1CCN(Cc2ccncc2)CC1 | -11.8 | 0.681*
O=C(N/N=C/c1ccccc1O)c1cncc(Br)c1 | 10.9 | 0.977
O=[N+]([O-])C1=CC(=[N+]([O-])[O-])C=CC12N(Cc1ccccc1)C1=CC=CC=CC1=[N+]2Cc1ccccc1 (stereo not given) | 17.1 | 1
O=S(=O)(Nc1ccc(Nc2ccc(F)cc2)cc1)c1ccc(F)cc1 | 8.0 | 0.971
CCCCN1C(=O)/C(=C/c2ccc(OC)cc2OC)SC1=S | 16.1 | 0.958
